Measurements reported in PubChem BioAssay AID588800 (Johns Hopkins Ion Channel Center, 2011).
The source made the active and inactive calls.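 The calls were made as follows: active = peak inhibition of the KCNQ2 potassium channel above 30% at some tested dose, plus a fitted dose response curve; inactive = no inhibition at any dose, or no curve.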

molecular target: Potassium voltage-gated channel subfamily KQT member 2 (Rattus norvegicus) (UniProt O88943); experiment: rat KCNQ2 channel inhibition, SAR follow-up, selectivity assay for KCNK9 inhibitor project, cell-based, FluxOR thallium flux, CRC set 2 (AID 588800); settings: KCNQ2-expressing cells; series mostly up to 30 µM
Sequence (O88943 whole entry, looked up): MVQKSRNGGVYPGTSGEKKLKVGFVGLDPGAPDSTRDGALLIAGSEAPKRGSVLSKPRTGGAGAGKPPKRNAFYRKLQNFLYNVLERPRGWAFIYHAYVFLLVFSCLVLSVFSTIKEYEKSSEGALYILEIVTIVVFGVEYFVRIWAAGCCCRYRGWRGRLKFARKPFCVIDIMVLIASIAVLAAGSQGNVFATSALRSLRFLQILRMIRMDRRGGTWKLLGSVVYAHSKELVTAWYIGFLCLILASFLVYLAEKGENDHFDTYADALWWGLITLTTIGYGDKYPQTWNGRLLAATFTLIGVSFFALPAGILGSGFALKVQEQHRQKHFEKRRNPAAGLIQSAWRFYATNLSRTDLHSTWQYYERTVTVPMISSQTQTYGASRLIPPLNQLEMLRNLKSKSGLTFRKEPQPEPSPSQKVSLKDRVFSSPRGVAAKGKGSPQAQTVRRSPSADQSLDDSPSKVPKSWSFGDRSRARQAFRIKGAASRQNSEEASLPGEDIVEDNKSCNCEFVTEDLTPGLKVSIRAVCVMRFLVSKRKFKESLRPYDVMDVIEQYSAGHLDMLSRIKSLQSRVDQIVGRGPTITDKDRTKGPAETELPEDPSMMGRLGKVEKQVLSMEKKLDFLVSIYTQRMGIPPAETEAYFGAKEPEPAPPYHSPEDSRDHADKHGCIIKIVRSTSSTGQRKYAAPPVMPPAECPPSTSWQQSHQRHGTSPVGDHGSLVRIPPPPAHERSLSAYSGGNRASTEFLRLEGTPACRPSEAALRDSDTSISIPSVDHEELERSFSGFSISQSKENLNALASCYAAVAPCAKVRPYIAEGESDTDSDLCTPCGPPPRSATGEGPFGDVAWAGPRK

outcome, inactive:
Cc1cccc(C(=O)Nc2cccc(NC(=O)c3ccco3)c2)c1, CCOc1ccccc1NC(=O)c1cccc(NC(=O)c2ccccc2OC)c1, CCOc1ccccc1NC(=O)c1cccc(NC(=O)C2CCCO2)c1 (centres undefined), CC(C1CC2CCC1C2)n1c(-c2ccco2)n[nH]c1=S (centres undefined), Cc1cccc(-c2n[nH]c(=S)n2C(C)C2CC3CCC2C3)c1 (centres undefined), Cc1cccc(C(=O)Nc2cccc(NC(=O)c3cccc(C)c3)c2)c1, COc1ccc(C(=O)Nc2cccc(NC(=O)c3cccc(C)c3)c2)cc1, O=C(Nc1cccc(NC(=O)c2ccncc2)c1)c1ccccc1, CCOc1ccccc1NC(=O)c1cccc(NC(=O)c2ccccc2OC(F)(F)F)c1, COc1ccccc1-c1n[nH]c(=S)n1C(C)C1CC2CCC1C2 (centres undefined), O=C(Nc1cccc(NC(=O)c2ccccn2)c1)c1ccccc1, CCOc1ccccc1NC(=O)c1cccc(NC(=O)c2ccccc2C(F)(F)F)c1, Cc1cccc(C(=O)Nc2cccc(NC(=O)c3ccncc3)c2)c1, Cc1cccc(C(=O)Nc2cccc(NC(=O)c3ccccc3C)c2)c1, CCOc1ccccc1NC(=O)c1cccc(NC(=O)c2ccccc2Cl)c1, CC(C1CC2CCC1C2)n1c(-c2ccccc2)n[nH]c1=S (centres undefined), Cc1ccccc1-c1n[nH]c(=S)n1C(C)C1CC2CCC1C2 (centres undefined), O=C(Nc1cccc(NC(=O)c2ccccc2)c1)c1ccccc1, CCOc1ccccc1NC(=O)c1cccc(NC(=O)c2ccc(C(F)(F)F)cc2)c1
